Active and inactive are the calls of the source. The calls were made as follows: active = hit-call score of the fitted dose curve at least 0.9, where 1 is the maximum; inactive = score below 0.9.

For seven compounds, AC50 and outcome results are on record in PubChem BioAssay (EPA / NIEHS).

Assay [1] can be described thus: ATG_E_Box_CIS: Attagene CIS-FACTORIAL HepG2 Assay for human Enhancer Box (E-box) (AID 2282936). The following applies: HepG2 E-box cis-reporter transcription, actives raise or lower the signal. The method, boiled down: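 In this cell-based setup, HepG2 cells bearing transfected promoter-driven reporter units were exposed to chemicals for 24 h; reporter transcripts were amplified, 6-FAM-labelled, cut with HpaI and sized by capillary electrophoresis.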

The nature of assay [2]: ATG_M_61_CIS: Attagene CIS-FACTORIAL HepG2 Assay for M61 Transcription Factor (Internal Marker) (AID 2282937). To be noted: HepG2 Attagene CIS-FACTORIAL M61 internal marker reporter; actives raise or lower the signal. The method, boiled down: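 Cells were transfected with reporter units under cis-regulatory promoters, treated with chemicals for 24 h, then lysed for RNA. Reporter transcripts were quantified by RT-PCR and capillary electrophoresis, and activity was fitted bidirectionally against DMSO.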

Assay [3] can be described thus: ATG_M_19_CIS: Attagene CIS-FACTORIAL HepG2 Assay for M19 Transcription Factor (Internal Marker) (AID 2282939). To be noted: HepG2 Attagene CIS-FACTORIAL M19 internal marker reporter; actives raise or lower the signal. The procedure, abridged:
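In this multiplexed cell assay, transiently transfected HepG2 reporter units report endogenous transcription-factor activity; after 24 hours of treatment, labelled reporter cDNA fragments are quantified by capillary electrophoresis and fitted bidirectionally against DMSO.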

The nature of assay [4]: ATG_ERE_CIS: Attagene CIS-FACTORIAL HepG2 Assay for Estrogen Response Element (ERE) (AID 2282940). The following applies: HepG2 ERE cis-reporter, Attagene RNA transcript; actives raise or lower the signal. The method, boiled down:
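Measuring endogenous transcription factor output, the assay doses transfected HepG2 cells for 24 hours and quantifies reporter transcripts by fluorescent RT-PCR and capillary electrophoresis, with DMSO as baseline.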

The nature of assay [5]: ATG_Ets_CIS: Attagene CIS-FACTORIAL HepG2 Assay for human Erythroblast Transformation Specific (ETS) (AID 2282941). The following applies: HepG2 ETS cis-reporter transcription, actives raise or lower the signal. The method, boiled down:
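Endogenous transcription factor activity read as reporter mRNA via RT-PCR and capillary electrophoresis, with gain or loss fitted bidirectionally against DMSO. Human HepG2 liver cells, transiently transfected CIS reporter constructs, 24 h exposure.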

Assay [6] addresses Hepatocyte nuclear factor 3-beta (Homo sapiens) (UniProt Q9Y261). The experiment in a line: ATG_FoxA2_CIS: Attagene CIS-FACTORIAL HepG2 Assay for human Forkhead box A2 (FOXA2) (AID 2282942). The following applies: HepG2 cis-reporter transcription factor activity, 24 h; actives raise or lower the signal. The procedure, abridged: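 Endogenous transcription factor activity was read in HepG2 cells carrying transiently transfected cis-promoter reporter units. After 24 h dosing, reporter mRNA was quantified by RT-PCR and capillary electrophoresis, and values fitted bidirectionally versus DMSO.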

Assay [7] can be described thus: ATG_FoxO_CIS: Attagene CIS-FACTORIAL HepG2 Assay for human Forkhead box O (FoxO) (AID 2282943). The following applies: HepG2 Attagene cis-reporter, FoxO element, mRNA; actives raise or lower the signal. The method, boiled down:
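Read-out: fluorescence of 6-FAM-labelled reporter cDNA fragments resolved by capillary electrophoresis. Transiently transfected HepG2 cells were dosed for 24 h; activity fitted in both directions relative to DMSO controls.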

A short description of assay [8]: ATG_GATA_CIS: Attagene CIS-FACTORIAL HepG2 Assay for human GATA Binding Protein (AID 2282944). The following applies: HepG2 GATA cis-element reporter, Attagene multiplex mRNA; actives raise or lower the signal. The method, boiled down: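 Measures endogenous transcription factor-driven reporter mRNA in HepG2 cells transiently carrying cis-regulated constructs. 24 h dosing; RNA via oligo(dT) reverse transcription, PCR, HpaI digestion, capillary electrophoresis; fitted relative to DMSO.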

Assay [9] in a line: ATG_GLI_CIS: Attagene CIS-FACTORIAL HepG2 Assay for human Zinc Finger Protein GLI1 (AID 2282945). To be noted: HepG2, Attagene cis-factorial reporter mRNA, GLI element; actives raise or lower the signal. The method, boiled down: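 Transiently transfected HepG2 cells report endogenous transcription factor activity via cis-element-driven reporter units. After 24 h compound exposure, reporter mRNA was measured by RT-PCR with capillary electrophoresis; bidirectional fitting against DMSO baseline.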

Assay [10] deals with Bile acid receptor (Homo sapiens) (UniProt Q96RI1). As to the kind of experiment: ATG_IR1_CIS: Attagene CIS-FACTORIAL HepG2 Assay for human Nuclear Receptor Subfamily 1 Group H Member 4 (NR1H4), IR1 submotif (AID 2282946). The following applies: IR1 reporter transcription, actives raise or lower the signal. The method, boiled down: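 Fluorescence of capillary-separated, HpaI-digested RT-PCR reporter products gave IR1-element mRNA induction in HepG2 cells 24 h after dosing. Endogenous transcription factors drove the cis-regulated reporters; activity was fitted bidirectionally against DMSO.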

The nature of assay [11]: ATG_ISRE_CIS: Attagene CIS-FACTORIAL HepG2 Assay for human Interferon Regulatory Factor 1 (IRF1) binding to an Interferon-Stimulated Response Element (ISRE) (AID 2282948). The following applies: HepG2 ISRE cis-reporter (Attagene), mRNA transcription readout; actives raise or lower the signal. The procedure, abridged:
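Endogenous transcription factor activity read as reporter transcript abundance via RT-PCR and capillary electrophoresis. HepG2 cells transiently transfected, 24 h chemical exposure. Gain or loss fitted against DMSO baseline.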

Assay [12] is described as follows: ATG_M_32_CIS: Attagene CIS-FACTORIAL HepG2 Assay for M32 Transcription Factor (Internal Marker) (AID 2282949).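 Also: background control marker of the multiplexed CIS panel rather than a real target.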 To be noted: HepG2 Attagene cis-factorial M32 reporter, mRNA; actives raise or lower the signal. The method, boiled down:
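HepG2 human liver cells transiently transfected with cis-promoter-driven multiple reporter transcription units, dosed 24 h. Reporter mRNA quantified by RT-PCR, FAM-labelled primer extension, HpaI digest and capillary electrophoresis; bidirectional fit versus DMSO baseline.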

Assay [13] can be described thus: ATG_M_06_CIS: Attagene CIS-FACTORIAL HepG2 Assay for M06 Transcription Factor (Internal Marker) (AID 2282950). The following applies: HepG2 Attagene CIS-FACTORIAL M06 internal marker reporter; actives raise or lower the signal. The procedure, abridged: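 One of many multiplexed endpoints: HepG2 reporter mRNA after 24 h dosing, detected by RT-PCR and capillary electrophoresis fluorescence; gain or loss of signal analysed against DMSO.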

For assay [14], the target named is Hypoxia-inducible factor 1-alpha (Homo sapiens) (UniProt Q16665). As to the kind of experiment: ATG_HIF1a_CIS: Attagene CIS-FACTORIAL HepG2 Assay for human Hypoxia Inducible Factor 1 (HIF1A) (AID 2282951). The following applies: HepG2 Attagene cis-factorial HIF1a reporter transcription; actives raise or lower the signal. The procedure, abridged:
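Measures endogenous transcription-factor activity through cis-regulated reporter mRNA in HepG2. Cells dosed 24 h; transcripts quantified by RT-PCR with 6-FAM-labelled products separated by capillary electrophoresis; DMSO serves as negative control.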

In assay [15] the target is Hepatocyte nuclear factor 6 (Homo sapiens) (UniProt Q9UBC0). As to the kind of experiment: ATG_HNF6_CIS: Attagene CIS-FACTORIAL HepG2 Assay for human Hepatocyte Nuclear Factor 6 (HNF6) (AID 2282952). To be noted: HepG2 Attagene cis-factorial HNF6 reporter transcription; actives raise or lower the signal. The procedure, abridged:
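Endogenous factor activity read in transiently transfected HepG2 via promoter-regulated reporter transcripts. RNA harvested 24 h post-dosing, reverse-transcribed, PCR-amplified, FAM-labelled, HpaI-digested and resolved by capillary electrophoresis; fitted in both directions against DMSO.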

The target in assay [16] is Heat shock factor protein 1 (Homo sapiens) (UniProt Q00613). The experiment in a line: ATG_HSE_CIS: Attagene CIS-FACTORIAL HepG2 Assay for human Heat Shock Transcription Factor 1 (HSE) (AID 2282953). The following applies: HepG2 HSE cis-reporter, Attagene RNA transcription; actives raise or lower the signal. The procedure, abridged: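 Using HepG2 with transfected cis-driven reporter constructs, compound effects on endogenous factor activity are scored as reporter mRNA change at 24 h. Detection: RT-PCR, HpaI digestion, capillary electrophoresis; bidirectional fitting to DMSO.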

A short description of assay [17]: ATG_MRE_CIS: Attagene CIS-FACTORIAL HepG2 Assay for human Metal Responsive Element (MRE) (AID 2282954). To be noted: HepG2 MRE cis-reporter transcription, Attagene multiplex; actives raise or lower the signal. The method, boiled down:
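Measured here is mRNA induction from an MRE cis-element reporter in HepG2 after 24 h, quantified by fluorescence of labelled RT-PCR products on capillary electrophoresis; gain- and loss-of-signal fits use DMSO as baseline.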

The nature of assay [18]: ATG_GRE_CIS: Attagene CIS-FACTORIAL HepG2 Assay for human Glucocorticoid Response Elements (GRE) (AID 2282947). The following applies: HepG2 GRE cis-reporter, Attagene multiplex mRNA; actives raise or lower the signal. The procedure, abridged:
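Fluorescence intensity of reporter-specific cDNA fragments, separated by capillary electrophoresis, provides the signal. Constructs carry cis-regulating promoters in transiently transfected HepG2 liver cells; 24 h incubation; fitting is bidirectional against DMSO.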

The nature of assay [19]: ATG_PBREM_CIS: Attagene CIS-FACTORIAL HepG2 Assay for human Phenobarbital-responsive Enhancer Module (PBREM) (AID 2282955). To be noted: HepG2 PBREM cis-reporter, Attagene multiplexed transcription; actives raise or lower the signal. The procedure, abridged:
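Fluorescence of labelled reporter cDNA fragments, resolved by capillary electrophoresis, gives mRNA induction in transfected HepG2 cells treated for 24 h; DMSO serves as negative control and baseline.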

Hepatocyte nuclear factor 3-beta (Homo sapiens), sequence (Q9Y261 whole entry, looked up): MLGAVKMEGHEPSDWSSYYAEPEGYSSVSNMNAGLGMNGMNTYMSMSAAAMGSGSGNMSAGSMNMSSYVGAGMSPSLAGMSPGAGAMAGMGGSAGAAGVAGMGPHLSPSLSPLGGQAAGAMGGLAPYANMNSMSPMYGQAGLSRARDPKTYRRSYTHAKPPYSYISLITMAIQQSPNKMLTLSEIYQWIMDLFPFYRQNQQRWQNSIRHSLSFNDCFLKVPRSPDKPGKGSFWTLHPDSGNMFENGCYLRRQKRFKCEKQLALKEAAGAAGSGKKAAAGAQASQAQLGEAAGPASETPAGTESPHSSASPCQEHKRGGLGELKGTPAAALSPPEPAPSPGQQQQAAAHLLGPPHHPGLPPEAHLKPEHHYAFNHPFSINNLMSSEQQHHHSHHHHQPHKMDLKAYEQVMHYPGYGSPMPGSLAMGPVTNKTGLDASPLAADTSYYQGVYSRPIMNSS
Heat shock factor protein 1 (Homo sapiens), sequence (Q00613 whole entry, looked up): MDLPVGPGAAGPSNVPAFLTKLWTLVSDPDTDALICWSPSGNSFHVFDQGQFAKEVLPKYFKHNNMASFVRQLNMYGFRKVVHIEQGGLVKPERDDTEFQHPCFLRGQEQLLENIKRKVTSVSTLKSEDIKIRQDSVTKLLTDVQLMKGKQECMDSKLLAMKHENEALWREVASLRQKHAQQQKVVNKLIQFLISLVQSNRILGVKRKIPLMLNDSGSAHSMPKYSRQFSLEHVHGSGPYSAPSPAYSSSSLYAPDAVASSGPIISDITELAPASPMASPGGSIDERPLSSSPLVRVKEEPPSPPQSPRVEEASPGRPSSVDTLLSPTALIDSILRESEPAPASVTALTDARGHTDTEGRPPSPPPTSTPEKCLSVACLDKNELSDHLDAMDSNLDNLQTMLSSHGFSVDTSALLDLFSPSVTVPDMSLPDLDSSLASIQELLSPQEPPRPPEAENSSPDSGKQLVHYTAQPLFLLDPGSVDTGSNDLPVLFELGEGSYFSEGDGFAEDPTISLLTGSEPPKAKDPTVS
Bile acid receptor (Homo sapiens), sequence (Q96RI1 whole entry, looked up): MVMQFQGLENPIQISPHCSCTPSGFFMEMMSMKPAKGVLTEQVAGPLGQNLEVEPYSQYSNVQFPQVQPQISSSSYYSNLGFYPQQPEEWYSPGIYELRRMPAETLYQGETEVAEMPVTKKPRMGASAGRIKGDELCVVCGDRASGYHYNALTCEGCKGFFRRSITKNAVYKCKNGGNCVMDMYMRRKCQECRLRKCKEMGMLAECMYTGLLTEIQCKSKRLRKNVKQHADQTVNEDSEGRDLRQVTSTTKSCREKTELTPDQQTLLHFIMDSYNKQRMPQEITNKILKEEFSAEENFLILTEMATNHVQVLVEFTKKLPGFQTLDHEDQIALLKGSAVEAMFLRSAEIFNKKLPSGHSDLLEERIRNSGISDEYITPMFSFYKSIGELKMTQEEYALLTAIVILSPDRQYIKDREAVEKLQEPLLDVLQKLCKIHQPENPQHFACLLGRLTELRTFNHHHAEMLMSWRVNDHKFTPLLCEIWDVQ
Hepatocyte nuclear factor 6 (Homo sapiens), sequence (Q9UBC0 whole entry, looked up): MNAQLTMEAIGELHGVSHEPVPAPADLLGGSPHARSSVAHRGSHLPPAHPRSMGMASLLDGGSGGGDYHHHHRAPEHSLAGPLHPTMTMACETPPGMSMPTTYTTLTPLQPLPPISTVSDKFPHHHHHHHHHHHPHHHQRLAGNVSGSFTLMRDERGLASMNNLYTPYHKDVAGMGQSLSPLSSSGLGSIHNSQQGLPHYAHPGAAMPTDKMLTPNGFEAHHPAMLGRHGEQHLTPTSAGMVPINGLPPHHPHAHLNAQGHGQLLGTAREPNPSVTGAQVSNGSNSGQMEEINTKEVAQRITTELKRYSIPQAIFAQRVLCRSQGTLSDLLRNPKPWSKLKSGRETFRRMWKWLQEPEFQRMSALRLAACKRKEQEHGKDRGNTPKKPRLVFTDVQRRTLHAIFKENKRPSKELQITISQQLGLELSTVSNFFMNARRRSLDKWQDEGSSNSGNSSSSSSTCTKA
Hypoxia-inducible factor 1-alpha (Homo sapiens), sequence (Q16665 whole entry, looked up): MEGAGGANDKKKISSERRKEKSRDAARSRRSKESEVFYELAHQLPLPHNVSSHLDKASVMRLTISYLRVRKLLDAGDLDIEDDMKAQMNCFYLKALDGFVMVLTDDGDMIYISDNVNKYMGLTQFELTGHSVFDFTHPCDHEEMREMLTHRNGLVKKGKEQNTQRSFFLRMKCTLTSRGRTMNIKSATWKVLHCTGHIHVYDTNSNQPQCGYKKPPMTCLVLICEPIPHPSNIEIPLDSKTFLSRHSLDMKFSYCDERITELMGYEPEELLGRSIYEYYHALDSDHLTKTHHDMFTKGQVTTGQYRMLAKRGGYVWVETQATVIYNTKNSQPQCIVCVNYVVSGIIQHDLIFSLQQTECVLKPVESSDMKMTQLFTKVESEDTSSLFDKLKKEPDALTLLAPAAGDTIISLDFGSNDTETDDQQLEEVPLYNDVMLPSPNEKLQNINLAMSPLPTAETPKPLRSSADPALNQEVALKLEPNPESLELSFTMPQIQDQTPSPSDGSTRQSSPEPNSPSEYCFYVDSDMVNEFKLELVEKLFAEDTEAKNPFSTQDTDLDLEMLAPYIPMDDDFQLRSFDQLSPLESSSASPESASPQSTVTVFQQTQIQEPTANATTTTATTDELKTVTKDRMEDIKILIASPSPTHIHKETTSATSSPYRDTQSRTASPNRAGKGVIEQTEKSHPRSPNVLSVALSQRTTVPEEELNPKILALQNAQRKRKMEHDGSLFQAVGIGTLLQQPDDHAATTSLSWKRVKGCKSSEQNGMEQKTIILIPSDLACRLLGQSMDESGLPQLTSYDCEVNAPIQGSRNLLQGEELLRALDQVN

In the case of `O=C(Cl)c1cc(C(=O)Cl)cc(C(=O)Cl)c1`, the AC50 in assay [1] is 138 µM (active); in assay [10], 153 µM (active); in [16] it was 100 µM (active). Besides, the call in [2], in [3], in [4], in assay [5], in assay [6] and in assay [7] was inactive. The result in [8], in assay [9], in assay [11], in assay [12], in assay [13] and in [14] was inactive. Also, the compound was classed as inactive in assay [15] and in assay [17].
On to `O=C1OC(=O)c2cc(Oc3ccc4c(c3)C(=O)OC4=O)ccc21`, for which the result in assay [1], in assay [2], in assay [3], in assay [4], in [5] and in assay [6] was inactive. For the same compound, the compound was called inactive in assay [7], in assay [9], in assay [10], in assay [11], in [12] and in assay [14]. The compound was classed as inactive in [15], in assay [16] and in assay [17].
Take `Cc1oncc1C(=O)Nc1ccc(C(F)(F)F)cc1`: the result in assay [1], in assay [2], in assay [3], in assay [5], in assay [6] and in assay [7] was inactive. Besides, the call in assay [8], in assay [9], in [10], in assay [18], in assay [11] and in [13] was inactive. In addition, the compound was classed as inactive in assay [15], in assay [16] and in assay [17]. The AC50 in [4] is 25.7 µM (active); in [19] it was 143 µM (active).
`CC(=O)c1ccc[nH]1`: the result in [1], in assay [2], in assay [3], in assay [5], in [6] and in assay [7] was inactive. Moreover, the compound was classed as inactive in assay [8], in [9], in assay [10], in [18], in assay [11] and in [12]. For the same compound, the outcome in assay [13], in assay [14], in [15], in assay [16] and in [17] was inactive.
`O=C(C=Cc1ccccc1)OCc1ccccc1`: the outcome in assay [1], in assay [2], in assay [3], in [4], in assay [5] and in assay [6] was inactive. The compound was classed as inactive in [7], in assay [8], in assay [9], in [18], in [11] and in [12]. The call in assay [13], in assay [14], in assay [15], in [16], in assay [17] and in assay [19] was inactive.
`CCCCCCCC/C=C\CCCCCCCC(=O)O`: the result in [1], in [2], in assay [3], in assay [4], in [5] and in assay [6] was inactive. Further, the outcome in assay [7], in assay [8], in assay [9], in [18], in [11] and in [12] was inactive. Besides, the compound was called inactive in [13], in assay [14], in assay [15] and in assay [17]. Besides, in assay [10], the AC50 is 32 µM (active).
Turning to `CC(C)=CCC[C@H](C)CCO`, the outcome in assay [1], in assay [2], in [3], in assay [4], in assay [5] and in assay [6] was inactive. Besides, the compound was called inactive in [7], in [8], in assay [9], in assay [11], in [12] and in assay [13]. Moreover, the call in [14], in [15], in [16] and in assay [17] was inactive.

What is called AC50 is the concentration giving half of the maximal activity seen.
